These results are taken from PubChem BioAssay AID488969 (Vanderbilt High Throughput Screening Facility, 2010).

“And” between values parts separate entries of the source, which are not always exact repeats. Equal entries are not always repeated. Whole data set: some 110,000 compounds, median “z-score” near -0.1, cut for the highest 2% near 2. This is one part of a sample in which the highest values are shown more often than they occur. The source made the active and inactive calls.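 How the source made its calls: active means z-score in the third read window above 3 or below -3; inactive means the rest.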

Sequence of Metabotropic glutamate receptor 8 (Rattus norvegicus) (P70579 whole entry, looked up): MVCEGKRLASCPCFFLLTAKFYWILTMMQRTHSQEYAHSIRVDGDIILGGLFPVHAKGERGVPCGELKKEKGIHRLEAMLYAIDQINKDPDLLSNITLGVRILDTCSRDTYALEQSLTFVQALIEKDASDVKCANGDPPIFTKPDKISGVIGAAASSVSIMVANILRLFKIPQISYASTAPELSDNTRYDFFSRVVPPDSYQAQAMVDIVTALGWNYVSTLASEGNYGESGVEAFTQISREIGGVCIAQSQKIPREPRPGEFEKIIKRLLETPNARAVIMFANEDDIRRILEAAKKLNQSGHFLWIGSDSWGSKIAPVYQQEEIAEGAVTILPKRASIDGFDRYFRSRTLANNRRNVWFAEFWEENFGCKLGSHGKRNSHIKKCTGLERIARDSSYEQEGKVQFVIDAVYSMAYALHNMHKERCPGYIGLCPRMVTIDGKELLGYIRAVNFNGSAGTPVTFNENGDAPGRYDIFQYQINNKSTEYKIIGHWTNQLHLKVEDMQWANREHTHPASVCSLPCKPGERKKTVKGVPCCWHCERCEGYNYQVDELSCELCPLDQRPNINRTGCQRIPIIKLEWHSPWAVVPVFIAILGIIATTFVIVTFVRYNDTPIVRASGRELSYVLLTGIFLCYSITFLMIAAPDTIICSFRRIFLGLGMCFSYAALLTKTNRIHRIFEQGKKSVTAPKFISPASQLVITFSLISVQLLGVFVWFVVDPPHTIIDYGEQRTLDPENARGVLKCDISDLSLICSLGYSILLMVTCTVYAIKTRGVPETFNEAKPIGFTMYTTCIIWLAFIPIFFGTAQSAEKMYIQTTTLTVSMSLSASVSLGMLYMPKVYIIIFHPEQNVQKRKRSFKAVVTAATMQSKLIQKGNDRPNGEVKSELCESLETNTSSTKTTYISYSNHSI

The assay concerns the target Metabotropic glutamate receptor 8 (Rattus norvegicus) (UniProt P70579). Briefly: mGluR8 Gi/Go-coupled signaling modulation – cell-based, rat, thallium flux, HTS, primary screen (AID 488969). The conditions noted are these: HEK293 rat mGluR8, GIRK (G protein-gated inwardly rectifying potassium channel) thallium flux, FluoZin2; at 10 µM; stronger effect = higher value; submaximal glutamate (EC20) added with thallium.
Consider `CCOCCCNC(=O)C(NC(=O)CC1NC(=O)NC1=O)c1ccc(Cl)cc1` (stereo unspecified), for which the z-score is -0.134.

For `CC1(C)Oc2nc3ccccc3n2/C1=C\C#N`, the z-score was -0.233. Regarding `COc1ccc(C(CC(=O)O)NC(=O)c2ccccc2)cc1OC` (stereo unspecified), the z-score was -0.105. Regarding `CCOc1ccccc1N1CCN(C(=O)c2ccccc2)CC1`, the z-score is -1.51.

On to `COCCn1c(C)cc(C(=O)COC(=O)c2ccc(NC(=O)CC#N)cc2)c1C`, for which the z-score is -0.449.

`COCc1cc(C)nc(Nc2ccc(C)cc2C)c1C#N` had a z-score of -0.225. `O=C(NC(=S)NC(=O)c1ccccc1F)c1ccccc1F` had a z-score of 0.339. For `CC(=O)/C(=N\Nc1ccc(Cl)cc1Cl)Sc1cccc2cccnc12` the value was 2.29; for `CC1CCCCN1C(=O)NC12CC3CC(CC(C3)C1)C2` (stereo unspecified), -0.518. Consider `Cn1c(=O)c2c(nc(SCc3ccccc3)n2Cc2ccc(Cl)cc2)n(C)c1=O`, for which the z-score is -0.333. In turn, `O=C(Cn1c(C(F)(F)F)nc2ccccc21)OCC(=O)c1c[nH]c2ccccc12` gave a z-score of -0.594. `CC(=O)Cc1nsc(NC(=O)c2cn(-c3ccccc3)nc2-c2ccc(Br)cc2)n1` yielded a z-score of 0.229.

`CCOC(=O)c1cnc(SCC(=O)Nc2nc(C)c(C)s2)nc1N`: the z-score was 3.65 (active).

On to `CCSc1nnc(NC(=O)c2ccc3ccccc3n2)s1`, for which the z-score is 11.8 (active). Consider `N#Cc1ccc(-n2c(-c3ccccc3)nnc2-c2ccccc2)cc1C#N`, for which the z-score turned out to be 0.19. For `COCCSc1ccccc1C(=O)NCc1ccco1` the value was 0.383; for `COc1ccc(OCc2nc(N)nc(Nc3ccc(C)cc3)n2)cc1`, 0.32; for `C=CCC(NCc1ccco1)c1ccc(OC)cc1OC` (stereo unspecified), -0.246. For `OCCCc1nc2n(n1)C(c1ccccc1)C=C(c1ccccc1)N2` (stereo unspecified) the value was -0.449; for `Cn1c(=O)c2c(O)cc(=O)[nH]c2n(-c2ccccc2)c1=O`, -0.00781; for `COc1ccccc1OC1=NS(=O)(=O)c2ccccc21`, -0.276. The result for `COC(=O)N/N=C/c1ccc(OCCSc2ccc(Cl)cc2)c(OC)c1` reads 0.427. Compound `Cc1cc(C)nc(/N=C2\NC(=O)CC3C(=O)NCCN23)n1` (stereo unspecified) showed a z-score of -0.12. The result for `CCCC(=O)Nc1cccc(NC(=S)NC(=O)C(C)Oc2ccc(Cl)cc2Cl)c1` (stereo unspecified) reads -0.0105; that for `Cc1oc2c(C)c3oc(=O)c4c(c3cc2c1C)CCC4`, -0.532; that for `O=C(NCCCN1CCCCC1)c1ccc2c(=O)n(CCc3ccccc3)c(=O)[nH]c2c1`, 1.16. Turning to `Cc1ccc(/C=C/C2=NN(Cc3ccc(Cl)c(Cl)c3)C(=O)CC2)cc1`, the z-score worked out at -0.176. Take `O=C(NC(=S)NNC(=O)c1ccccc1[N+](=O)[O-])c1ccccc1`: the z-score is -0.00864. The result for `CCCN1CCN(CCCNC(=O)c2cc3c(=O)n(C)c4ccccc4c3n2C)CC1` reads 1.48; that for `CCC(C)(C)n1nnnc1CN1CCN(c2nc3cc(OC)ccc3cc2C#N)CC1`, -1.2. For `CCOc1ccc(OCC(=O)Nc2ccc(OC)cc2)cc1` the value was -0.476; for `COc1cc(OC)c(NC(=O)c2cccc(F)c2)cc1Cl`, -0.155; for `Fc1ccc(NC(=S)Nc2ccccc2OC(F)F)cc1Cl`, 6.05 (active).

`CC(=O)Nc1ccc(OC(=O)c2cc3cc(Br)cc(Br)c3oc2=O)cc1` showed a z-score of -0.128. For `O=C1C2ON(c3ccccc3)C(c3ccncc3)C2C(=O)N1c1ccc(N2CCOCC2)cc1` (stereo unspecified) the value was -0.522; for `CC(/C=C\c1cccnc1)=C/C(=O)O`, -0.175 and 6.26 (active). For `CCOC(=O)N1CCN(c2cc3nccnc3cc2F)CC1` the value was -0.142; for `Cc1ccc(SC(C)C(=O)Nc2ccc(S(=O)(=O)N3CCOCC3)cc2)cc1` (stereo unspecified), 6.05 (active). For `COc1ccc(/C=N\NC(=O)/C(=C\Nc2nccc(C)n2)NC(=O)c2ccccc2)cc1` the value was -0.263; for `Cc1cccc(SCc2noc(C(=O)NC(C)C)c2C(=O)O)c1`, -0.0231.

Compound `CN(CC(O)COc1ccc(OCC(O)CN(C)C2CCCCC2)cc1)C1CCCCC1` (stereo unspecified) had a z-score of 1.64. For `CN(C)CCN1C(=O)C(O)=C(C(=O)c2cc3ccccc3o2)C1c1ccc(N(C)C)cc1` (stereo unspecified), the z-score was -0.145. As for `O=C(CN1CCOCC1)Nc1ccc(Oc2ccc(NC(=O)CN3CCOCC3)cc2)cc1`, the z-score stood at -0.278. On to `O=C(NCc1ccc2c(c1)OCO2)C1CCN(Cc2cnn(-c3ccccc3)c2-n2cccc2)CC1`, for which the z-score is 3.14 (active).

As for `Cc1[nH]n2c(=O)cc(C(C)C)nc2c1-c1ccccc1`, the z-score is -0.963.

As for `COc1ccc(S(=O)(=O)Nc2ccccc2C(=O)NCc2ccco2)cc1`, the z-score turned out to be -0.614. The result for `Cc1nonc1OCC(C)(COc1nonc1C)NC(=O)c1ccc(Cl)cc1` reads -0.0555; that for `Oc1c(CN2CCc3ccccc3C2)cc(Cl)c2cccnc12`, 2.72; that for `Cc1ccccc1NC(=O)C1C2CCCC1C2c1ccccc1` (stereo unspecified), 0.216. `O=C(CCCN1C(=O)c2ccccc2C1=O)OC1CSCC1NC(=O)c1ccccc1` (stereo unspecified) registered a z-score of -0.17. The result for `N#Cc1cc2c(nc1SCc1ccccc1)CCC2` reads 0.359; that for `Cc1cc(Nc2ccccc2)n(C(=O)c2ccc(Cl)cc2)n1`, 0.82; that for `Cc1cc(C)cc(NC(=O)CSc2nc3ccncc3[nH]2)c1`, 2.24. For `CCc1nnc(NC(=O)c2cc(-c3ccccc3)nn2-c2ccccc2)s1` the value was 0.27; for `COc1ccc(-c2cc3nc(C4CCN(C(=O)OC(C)(C)C)CC4)c(C(=O)O)cn3n2)cc1`, -0.691. Compound `Cc1cccc(C(=O)NNC(=O)c2ccc(-c3ccccc3)cc2)c1` displayed a z-score of 0.252. The result for `CCSc1nnc(NC(=O)CSc2nnc(-c3c[nH]c4ccccc34)n2CC)s1` reads -1.46. For `FC(F)Sc1ccc(NC(=S)NC2CCCCC2)cc1` the value was -0.326; for `COc1cccc(CNCCSc2nnnn2C)c1OC`, 0.709; for `Cc1ccc(C(=O)NNC(=O)c2cccnc2SCc2cccc([N+](=O)[O-])c2)cc1`, -0.0883. The result for `COc1ccc(CNc2nc(-c3cccnc3)nn2C(=O)c2ccco2)cc1` reads 9.48 (active); that for `CC1(C)Cc2ccccc2C(/C(=N\Nc2cccc(Cl)c2)C(N)=O)=N1`, 3.23 (active). On to `COc1ccc(CC(=O)NCc2ccc3c(c2)OCO3)cc1`, for which the z-score was -0.347. `O=C(Cn1nc(Cc2cccnc2)c2ccccc2c1=O)N1CCN(C(=O)c2ccco2)CC1` gave a z-score of -0.426. Compound `CCOc1ccc(-c2[nH]ncc2-c2csc(C)n2)c(O)c1` returned a z-score of -0.285. On to `Cc1cc(OCC(=O)Nc2ccc(F)c(F)c2)nc(C(C)C)n1`, for which the z-score was 0.156. For `O=C1/C(=C\c2ccccn2)SC(=S)N1Nc1ncc(C(F)(F)F)cc1Cl` the value was 3.17 (active); for `COC(=O)C1=CNC=C(C(=O)OC)C1c1ccccc1Cl`, -1.54. As for `CC(=O)N1N=C(c2ccco2)CC1c1ccc(C)cc1` (stereo unspecified), the z-score was 0.0902. Compound `Cc1ccc(NC(=O)CSc2nnc(CCNC(=O)OC(C)(C)C)o2)c(C)c1` had a z-score of 2.11. For `CCc1cccc(NC(=O)CN(c2ccc(OC)cc2)S(=O)(=O)c2c(C)n[nH]c2C)c1` the value was 0.317; for `CNc1nc2ccccc2n1/N=C/c1cccc(OC)c1OC`, -1.51; for `CN(C)S(=O)(=O)N(CC(=O)Nc1ccccc1)c1ccccc1`, 0.311. For `COc1cccc(N(CC(=O)N/N=C(\C)c2cccs2)S(C)(=O)=O)c1` the value was -0.154; for `O=C1C2CCCCC2C(=O)N1c1cccc(OS(=O)(=O)c2ccccc2)c1` (stereo unspecified), -0.275. For `Cc1ccccc1OCC(=O)N/N=C/c1cccn1C` the value was 2.42.

As to `CCOC(=O)Cc1csc(NC(=O)CC)n1`, the z-score was 1.77.

In turn, `CC(C)[C@H](NC(=O)c1ccccc1)C(=O)N1CCc2ccccc21` yielded a z-score of -0.0295. The result for `Oc1oc(-c2ccccc2)nc1/C=N/c1nccs1` reads 1.54; that for `S=c1[nH]nc(Cc2cccc3ccccc23)n1-c1ccccc1`, -0.324.

`COC(=O)c1[nH]c2ccc(F)cc2c1NC(=O)CCN1CC(C)OC(C)C1` (stereo unspecified) returned a z-score of -0.0436. For `O=C(c1cncc(Br)c1)N1CCCc2ccccc21` the value was 0.0197. For the compound `COc1cc2c(C)nc3onc(-c4ccccc4)c3c2cc1OC`, the z-score is -0.241. For `CCCc1nc(SCC(=O)c2ccccc2)c2c(=O)n(C)c(=O)n(C)c2n1`, the z-score is 0.819. For `Cn1cccc1/C=N/n1c(-c2ccc(Cl)cc2Cl)n[nH]c1=S` the value was 2.46; for `CCCC(=O)Nc1cc(-c2nnc(OC)c3ccccc23)ccc1N1CCCCC1`, -0.148; for `COc1ccc(C(=O)N2N=C(c3cccc(OC)c3)CC2(O)C(F)(F)F)cc1` (stereo unspecified), 0.326. For `Cc1cc(/C=c2/sc3nc4ccccc4n3c2=O)c(C)n1-c1ccccn1` the value was 6.08 (active). For `CC(=O)c1c(C)[nH]c(C(=O)COC(=O)CNS(=O)(=O)c2ccccc2)c1C` the value was -0.187; for `Cc1ccc(C(=O)Nc2nc(=O)n(C(=O)C3CC3)s2)cc1`, -0.185. `CC(C)NC(=O)/C(=N\O)c1ccccc1` returned a z-score of 0.0549. `N#Cc1cnn(Cc2ccccc2)c1N`: the z-score came to -0.318. `CCOC(=O)C1CCCN(C(=O)c2ccco2)C1` (stereo unspecified) came in with a z-score of 0.661. `Cc1ccc(S(=O)(=O)n2cnc3cc([N+](=O)[O-])ccc32)c(C)c1C` showed a z-score of -0.143. For `CCCn1nnc(NC(=O)COc2ccc(Cl)cc2)n1` the value was -0.244. The result for `CCOc1ccccc1Nc1nc(-c2sc(NC(=O)c3ccc([N+](=O)[O-])cc3)nc2C)cs1` reads 0.209. The result for `COc1ccc(N(CC(=O)N2c3ccccc3CC2C)S(=O)(=O)c2c(C)nn(C)c2C)cc1` (stereo unspecified) reads -0.0129; that for `COc1cc(OC)cc(C(=O)NC(=S)Nc2ccc3c4c(cccc24)CC3)c1`, 0.967.

In turn, `O=C(N/N=C/c1c[nH]c2ccccc12)C1CC1(c1ccccc1)c1ccccc1` (stereo unspecified) registered a z-score of -0.618. `Clc1ccc(-c2cc(CSc3cccc(Cl)c3)on2)cc1`: the z-score is -0.234. The result for `COc1ccc(/C=N/n2c(=O)[nH]c3c([nH]c4ccc(C)cc43)c2=O)cc1CN1CCOCC1` reads -0.0345; that for `CCOC(=O)c1cccc(NC(=O)/C(=C\c2ccccc2)NC(=O)c2ccccc2Cl)c1`, -0.208; that for `O=C(Nc1ccc(Cl)cc1)N1CCCN(Cc2ccccc2F)C1`, -0.218.

Turning to `Cc1ccc2cccc(NC(=S)NC(=O)c3ccnn3C)c2n1`, the z-score stood at 2.25. In turn, `O=C(CSc1nnc(-c2cnccn2)n1Cc1ccco1)c1ccccc1` returned a z-score of 2.15. For `O=C(C1=C(O)/C(=C/c2ccc(O)cc2)CCC1)C(F)(F)F` the value was 0.181; for `COc1cccc(N=C2SC(C(=O)Nc3ccccc3F)CC(=O)N2C)c1` (stereo unspecified), -0.119; for `CC(Oc1ccc2ccccc2c1)C(=O)NNC(=S)NC(=O)c1ccco1` (stereo unspecified), 4.46 (active).

`Cc1ccccc1Cn1ccc(NC(=O)c2nc3ncccn3n2)n1` showed a z-score of -1.29. The result for `CC(=O)c1cnn(-c2cc(Oc3cccc(C)c3)ncn2)c1C` reads 2.24. The result for `Cc1ccc(Nc2nnc(-c3ccncc3)s2)c(Br)c1` reads 0.13.
